# Sampled rows, rich in hits. Any-hit rate of the full collection: about 2.4%.
# POLB inh = blocks human DNA polymerase beta activity. Pol beta primer extension/strand displacement, fluorescence kinetic. Potency, µM (series often up to 114 µM), for inactives: at the highest dose activity change, negative = inhibition, usual class: inhibitors. 340,000 tested, 1.3% active. P06746; further: on the % scale 0 is the no-effect control and ±100 the full control effect
#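 Values derive from four-parameter Hill fits of normalized kinetic data: reads at 0 and 10 min following addition of 50 nM substrate to 10 nM Pol beta preincubated 15 min with compound.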
# POLI inh = blocks human DNA polymerase iota activity; Pol iota fluorescent replication assay, 10 min; 390,000 tested, 1% active; Potency, µM (top dose mostly 115 µM), for the others: top-dose activity, negative = inhibition, hits mostly inhibitors
#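 Fluorescent replication assay read twice, at 0 min and 10 min after adding 50 nM (final) substrate. Enzyme (10 nM) and compounds were first incubated 15 min at room temperature; enzyme-free buffer wells were negative controls.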
# FEN1 inh = blocks human flap endonuclease 1 | P39748 | Recombinant FEN1 flap cleavage, fluorescence, 15 min | Potency, µM (doses to about 114 µM), inactives show at the highest dose activity change, negative = inhibition, most hits filed as inhibitors | 390,000 tested, 0.35% active | AID 588795; further: on the % scale 0 is the no-effect control and ±100 the full control effect; nearly all actives have a fitted effect of over 65% in size
#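 Nuclease activity of 10 nM FEN1 was measured after 15 min of room-temperature exposure to titrated compounds, by adding 50 nM flap substrate and reading plates at 0 and 15 min.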
# Pol eta inh = inhibitors of human DNA polymerase eta. Q9Y253. recombinant Pol eta, fluorescent DNA replication assay. Potency, µM (doses to about 114 µM), inactives show at the top dose activity change, negative = inhibition, most hits filed as inhibitors. 390,000 tested, 1.2% active. AID 588591; further: on the % scale 0 is the no-effect control and ±100 the full control effect
# Target sequence (Q9Y253 whole entry, looked up): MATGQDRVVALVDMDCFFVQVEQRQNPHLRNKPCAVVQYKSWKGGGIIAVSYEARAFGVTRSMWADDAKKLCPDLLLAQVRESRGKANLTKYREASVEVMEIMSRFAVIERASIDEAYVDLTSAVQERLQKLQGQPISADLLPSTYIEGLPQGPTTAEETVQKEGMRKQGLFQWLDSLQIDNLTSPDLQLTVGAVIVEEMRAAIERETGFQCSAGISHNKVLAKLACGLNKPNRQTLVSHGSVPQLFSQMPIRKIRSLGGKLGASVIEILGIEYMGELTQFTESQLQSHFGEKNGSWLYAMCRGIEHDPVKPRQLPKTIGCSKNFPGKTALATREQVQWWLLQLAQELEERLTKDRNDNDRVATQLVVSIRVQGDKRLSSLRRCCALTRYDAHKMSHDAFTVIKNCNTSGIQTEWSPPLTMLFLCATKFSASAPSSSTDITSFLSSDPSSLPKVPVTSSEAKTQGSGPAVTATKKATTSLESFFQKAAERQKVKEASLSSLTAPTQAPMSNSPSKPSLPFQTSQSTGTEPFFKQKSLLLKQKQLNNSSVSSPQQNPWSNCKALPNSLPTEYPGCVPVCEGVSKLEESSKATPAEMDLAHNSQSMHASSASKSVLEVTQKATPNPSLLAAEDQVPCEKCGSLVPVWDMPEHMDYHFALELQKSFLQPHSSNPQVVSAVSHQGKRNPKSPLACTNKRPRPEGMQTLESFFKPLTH
#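 Fluorescent replication assay: 50 nM final substrate added after a 15 min room-temperature compound preincubation with 10 nM enzyme. Signal taken at 0 min and again at 10 min.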
# Pol kappa inh = inhibitors of human DNA polymerase kappa | 400,000 tested, 0.53% active | Q9UBT6 | Potency, µM (doses to about 107 µM), inactives show at the highest dose activity, negative = inhibition, most hits filed as inhibitors | AID 588579 | purified Pol kappa, fluorescent DNA synthesis assay, 10 min; further: on the % scale 0 is the no-effect control and ±100 the full control effect
#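 Readout: fluorescence, taken kinetically at 0 and 10 min. Conditions: 10 nM Pol kappa, 15 min RT compound preincubation, 50 nM substrate final. Controls: enzyme-free buffer wells.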
# WRN inhibitor = blocks human WRN helicase; Q14191; WRN helicase unwinding, fluorescent forked duplex, kinetic; Potency, µM (doses to about 114 µM), inactives show at the top dose activity change, negative = inhibition, hits mostly inhibitors; 360,000 tested, 0.46% active; AID 651768; further: on the % scale 0 is the no-effect control and ±100 the full control effect; nearly all actives have a fitted effect of over 55% in size
#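 Kinetic red-fluorescence monitoring (525/598 nm) tracks WRN helicase activity after 100 nM fluorophore-quencher forked duplex and 2 mM ATP are added to 20 nM enzyme pretreated 15 min at room temperature with compound.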
# * marks the source's active call; other numbers are inactive results; ? = inconclusive; . = no result shown; [ ] = dose if it differs, or a comment. The call rests on the fitted dose curve; in most records, active means well fitted curve in the direction sought with a large enough effect; inconclusive means small, poorly fitted or top-dose-only effect, or another doubt; inactive means no such curve, though single readings can be large; an effect the other way counts as inactive or inconclusive. Potency means the concentration at half of the fitted maximal effect.
SMILES,POLB inh,POLI inh,FEN1 inh,Pol eta inh,Pol kappa inh,WRN inhibitor
COc1cccc(/C=C2\Oc3cc(OCC(=O)N4CCC[C@H]4C(=O)O)ccc3C2=O)c1,-1.8%,1.4%,?,44.7µM*,-3.8%,-9.9%[11.6 µM]
COc1cccc(CNC(=O)CCc2c(C)nc3c4c(C)cc(C)nc4nn3c2C)c1,45.5%,15.0%,-15.2%,.,1.3%,.
CC(=O)NCc1ccc(C(=O)COC(=O)COc2ccc(Cl)c(C)c2)s1,.,?,-20.1%,-10.5%,-22.8%,-5.3%
O=C(O)CCN1C(=O)/C(=C/c2ccc(-c3nc4ccccc4s3)o2)SC1=S,25.1µM*,?,-5.9%,3.16µM*,?,?
O=C1Nc2ccc(S(=O)(=O)NCc3ccco3)c3cccc1c23,.,39.8µM*,-23.0%,20µM*,-43.2%,-14.5%[11.6 µM]
[O][C@H]1[C@@H](O)[C@@H](CO)O[C@@H](O[C@@H]2[C@@H]3OC[C@H]2O[C@H](O[C@@H]2[C@@H](O)[C@H](C[C@@H]4[C@@H]5OC[C@H]4O[CH][C@@H]5O)O[C@H](CO)[C@@H]2OS(=O)(=O)O)[C@@H]3OS(=O)(=O)O)[C@@H]1O,.,.,.,.,31.6µM*,.
CC(=C\c1ccco1)/C=C1/SC(=S)N(CC(=O)O)C1=O,20µM*,?,-2.8%,39.8µM*,?,-28.7%
COc1ccc(S(=O)(=O)NNC(=O)Cc2csc(C)n2)cc1[N+](=O)[O-],.,50.1µM*,-2.0%,?,?,2.4%[11.6 µM]
COc1cccc(CNC(=O)CN2N=C(c3ccc(C)cc3)CCC2=O)c1,-14.2%,-10.9%,21.8%,13.5%,-9.0%[60.1 µM],.
O=S(=O)(c1ccccc1Cl)N1CCN(c2nc(-c3ccccc3)nc3ccccc23)CC1,.,-6.2%,-18.2%,.,1.2%,.
COc1ccc(NC(=O)c2ccc(NC(=O)CSc3nccc(=O)[nH]3)cc2)cc1,12.8%,1.6%,-2.9%,25.1µM*,-10.1%,?
CCCN(CCC)S(=O)(=O)c1ccc(NC(=O)COc2ccccc2)cc1,?,7.8%,?,-9.9%,0.0%,-13.4%
O=C(Cn1cnnn1)OCC(=O)c1ccc(Cl)s1,22.4µM*,?,-11.4%,14.1µM*,?,-9.0%[11.6 µM]
COc1cc(OC)c(NC2=CC(=O)C(=O)c3ccccc32)cc1Cl,-27.2%,9.6%,-1.0%,?,7.5%,15.0%
CCn1nc(CC(=O)Nc2ccc(-n3cnnn3)c(C)c2)c2ccccc2c1=O,19.3%,-6.1%,-1.6%,-19.4%,5.0%,5.4%
O=C(NCc1ccccc1)c1ccc(CSc2nc3cccnc3n2Cc2cccc(F)c2)cc1,-8.6%,17.4%,10.4%,-17.2%,-1.1%,.
O=C(N/N=C/c1ccncc1)c1cccc(N/N=C/c2ccncc2)c1,?,?,?,-29.0%,-17.2%,-13.5%
Cc1nn(-c2ccc(Cl)cc2)c(Cl)c1/C=N/NC(=O)c1ccc(NS(=O)(=O)c2cccs2)cc1,.,-3.6%,-23.6%,79.4µM*,-16.0%,-21.4%
COc1ccc(Cl)c(Cn2c(NCc3ccco3)nc3c2c(=O)n(C)c(=O)n3C)c1,14.1µM*,?,4.0%,?,?,?
COc1ccccc1Nc1nn2c(=O)c3ccc(C(=O)NCCC4=CCCCC4)cc3nc2s1,0.3%,-15.6%,15.4%,-6.2%,-3.0%,.
COc1ccc2[nH]c(=O)c(CN(Cc3nnnn3Cc3ccco3)C3CCCCC3)cc2c1,28.2µM*,20µM*,-12.7%,-8.3%,35.5µM*,?
Cn1cccc1C(=O)N1CCC2(CCN(Cc3nccs3)CC2)CC1,.,.,.,.,-2.6%[60.1 µM],.
CCc1nnc2c(Nc3ccc(N(CC)CC)cc3C)nc3ccccc3n12,4.5%,1.8%,-0.5%,-4.1%,-16.9%,.
O=C(O)C1CC=CCC1C(=O)Nc1cccc(F)c1 (stereo not drawn),28.2µM*,-5.8%,-1.7%,-6.4%,-13.6%,-18.0%
O=C(CN1C(=O)C(=O)N(Cc2ccco2)C1=O)NC1CCCCC1,-14.7%,?,2.3%,31.6µM*,?,-8.3%[11.6 µM]
SMILES,POLB inh,POLI inh,FEN1 inh,Pol eta inh,Pol kappa inh,WRN inhibitor
Cc1ccc2oc(=O)c3cc(C(=O)Nc4cccc(C#N)c4)sc3c2c1,28.2%,40.2%,-2.1%,-7.1%,1.4%,.
Cc1ccc(NC(=O)CN2C(=O)S/C(=C\c3ccc(C(=O)O)cc3)C2=O)cc1,38.7%,-5.4%,25.5%,6.6%,-2.9%,1.4%
NCCCC[C@H]1NC(=O)[C@H](CCC(=O)O)NC(=O)c2cc([N+](=O)[O-])cc(I)c2OCC[C@@H](C(N)=O)NC1=O,-8.9%,8.91µM*,22.4µM*,-98.3%,3.55µM*,10µM*
O=C(O)CCCC(=O)Nc1cc([N+](=O)[O-])ccc1O,22.7%,12.0%,-3.5%,-5.5%,-8.6%,-5.7%
C(=Nc1ccc(/C=C/c2ccnc3ccccc23)cc1)c1ccco1,.,18.4%,-0.4%,.,2.2%,.
O=C(C[n+]1ccccc1Cl)c1ccc2c(c1)CCCC2,.,?,-30.2%,.,?,.
CC(C)Cn1c(N)c(C(=O)COC(=O)c2ccc(O)cc2)c(=O)n(C)c1=O,1.4%,15.6%,6.8%,-23.2%,3.8%,5.3%
O=C(COC(=O)c1ccc(Cl)nc1)Nc1ncc(Cl)cc1Cl,?,86.8%,2.7%,35.5µM*,-9.6%,-6.0%[11.6 µM]
CC(C)(C)c1ccc(C(=O)N/C(=C\c2ccco2)C(=O)Nc2ccccc2C(=O)O)cc1,?,?,3.1%,35.5µM*,?,-30.9%
c1ccc2c(c1)sc[n+]2CCC1CCCCC1,.,16.8%,3.1%,.,13.4%,.
O=C(NC1CCCCCC1)c1ccco1,4.5%,31.6µM*,-16.9%,-4.3%,89.1µM*,3.8%[11.6 µM]
O=c1c(O)c(-c2ccc(O)c(O)c2)oc2c(OC3OC(CO)C(O)C(O)C3O)c(O)cc(O)c12 (stereo not drawn),.,.,.,.,3.16µM*,.
CC1(C)Cc2c(C#N)c(NCCc3ccccc3)nc(-c3ccco3)c2CO1,16.0%,79.4µM*,4.9%,89.1µM*,-1.8%,-18.5%[57.1 µM]
O=C(CCCCCn1c(=S)[nH]c2cc3c(cc2c1=O)OCO3)N1CCN(C(=O)c2ccco2)CC1,?,28.2µM*,-5.2%,?,-30.4%,?
CC(C)CNC(=O)COC(=O)c1c2c(nc3ccccc13)CCC2,39.8µM*,?,-9.9%,?,-32.6%,-12.8%
O=C(CN1CCOCC1)NNc1c2ccccc2nc2ccccc12,-6.4%,13.1%,-23.9%,-16.3%,-25.1%,6.6%
CCOC(=O)C1=C(O)/C(=C\c2ccc(CNS(=O)(=O)c3ccc(Br)cc3)o2)N=C1C,-23.8%,15.8µM*,?,22.4µM*,50.1µM*,44.7µM*
CCc1ccccc1NC(=O)Nc1nnc(N(C)Cc2ccccc2)s1,28.9%,-1.3%,-17.7%,-10.1%,-10.8%,.
CCCC[n+]1c(/C=C/c2c(OC)cc(OC)cc2OC)ccc2ccccc21,.,?,20µM*,.,-17.4%,.
CC1CC[C@@]2(C(=O)O)CCC3(C)C(=CCC4[C@]5(C)CC(O)C(O)[C@](C)(CO)C5C(O)C[C@@]43C)C2C1C (stereo partly drawn),.,.,.,.,-8.5%[60.1 µM],.
